Hit rate of the full screen: of about 39,000 compounds, about 220 (0.56%) showed activity. Shown is part of a subset that was picked to be rich in actives.
The compounds below were run on Escherichia coli K-12 BW25113 (assay: relative growth (OD600 normalised to plate interquartile mean) (fraction); higher = less growth inhibition, active = 0.2 or less). Settings: 50 µM; LB; incubation time: overnight (16-24 h).
With `CCCCCOc1ccc(-c2ccc(-c3ccc(C(=O)N[C@H]4C[C@@H](O)[C@@H](O)NC(=O)[C@@H]5[C@@H](O)[C@@H](C)CN5C(=O)[C@H]([C@@H](C)O)NC(=O)[C@H]([C@H](O)[C@@H](O)c5ccc(O)cc5)NC(=O)[C@@H]5C[C@@H](O)CN5C(=O)[C@H]([C@@H](C)O)NC4=O)cc3)cc2)cc1` the relative growth was 1.12 (inactive). In the case of `C[C@@H]1CN([C@H](C)CO)C(=O)Cc2cc(NC(=O)CCN3CCOCC3)ccc2O[C@H]1CN(C)Cc1ccc(C(=O)O)cc1`, the relative growth is reported as 1.03 (inactive). For `Cc1ccc(S(=O)(=O)O)cc1.NC1CCN(c2nc3c(cc2F)c(=O)c(C(=O)O)cn3-c2ccc(F)cc2F)C1.O` (stereo not given), the relative growth was 0.0925 (active). For `CO[C@@H]1CN(C)C(=O)c2cc(NS(=O)(=O)c3cn(C)cn3)ccc2OC[C@@H](C)N(Cc2cccc(F)c2)C[C@@H]1C`, the relative growth was 1.02 (inactive). In the case of `NC(=O)[C@@H]1C(=O)C[C@@H]2C[C@@H]3Cc4cccc(O)c4C(=O)[C@@H]3C(=O)[C@]2(O)C1=O`, the relative growth is reported as 0.164 (active). In the case of `C[C@@H](O)[C@H]1C(=O)N2C(C(=O)O)=C(SCCNC=N)C[C@H]12`, the relative growth is reported as 1.01 (inactive). In the case of `Cc1ccc(S[C@]2(C(=O)NCCN3CCOCC3)CC(=O)N(C(C)C)[C@@H]2c2ccc(CO)cc2)cc1`, the relative growth is reported as 1 (inactive). With `[N-]=[N+]=Nc1ccccc1C[C@@]1(C(=O)NC[C@@H](O)CO)N=C(c2ccc(OCCCO)cc2)O[C@@H]1c1ccccc1` the relative growth was 1 (inactive). `C[C@@H]1CN([C@H](C)CO)S(=O)(=O)c2ccc(-c3cccc(C#N)c3)cc2O[C@@H]1CN(C)C(=O)c1ccncc1` was tested, and the relative growth was 1 (inactive). For `C[C@@H]1CN([C@H](C)CO)C(=O)c2cc(-c3cccc(C(=O)N(C)C)c3)cnc2O[C@@H]1CN(C)S(=O)(=O)c1ccccc1`, the relative growth was 0.987 (inactive). `Cl.N=C(N)n1cccn1` was tested, and the relative growth was 0.042 (active). For `CCC1OC(=O)C(C)C(=O)C(C)C(OC2OC(C)CC(N(C)C)C2O)C(C)(OC)CC(C)C(=O)C(C)C2N(CCCCn3cnc(-c4cccnc4)c3)C(=O)OC12C` (stereo not given), the relative growth was 0.0499 (active). With `CC(C)NC(=O)Nc1cccc2c1O[C@H](CN(C)Cc1ccc(-c3ccccc3)cc1)[C@@H](C)CN([C@@H](C)CO)C2=O` the relative growth was 0.997 (inactive). `CN(C)c1ccc(O)c2c1C[C@@H]1C[C@@H]3[C@@H](N(C)C)C(=O)C(C(N)=O)=C(O)[C@]3(O)C(=O)[C@H]1C2=O` was tested, and the relative growth was 0.0589 (active). With `NC[C@H]1OB(O)c2c(OCCCO)cccc21` the relative growth was 0.04 (active). In the case of `Cc1noc(C)c1S(=O)(=O)Nc1ccc2c(c1)C(=O)N([C@H](C)CO)C[C@H](C)[C@H](CN(C)Cc1ccncc1)O2`, the relative growth is reported as 0.999 (inactive). For `C[C@H](CO)N1C[C@H](C)[C@H](CN(C)C(=O)c2ccncc2)OCCCC[C@H](C)Oc2ccc(NS(C)(=O)=O)cc2C1=O`, the relative growth was 1.02 (inactive). In the case of `Cc1cc(C2CCCCC2)n(O)c(=O)c1.NCCO`, the relative growth is reported as 0.0534 (active). `O=P(O)(O)CN(CCN(CP(=O)(O)O)CP(=O)(O)O)CP(=O)(O)O` was tested, and the relative growth was 0.926 (inactive). With `Cc1cn([C@@H]2C[C@@H](O)[C@H](CO)O2)c(=O)[nH]c1=O` the relative growth was 0.991 (inactive). In the case of `CC(=O)OCC1=C(C(=O)[O-])N2C(=O)C(NC(=O)Cc3cccs3)C2SC1.[Na+]` (stereo not given), the relative growth is reported as 0.0435 (active). With `C[C@H](CO)N1C[C@H](C)[C@H](CN(C)C(=O)Nc2ccccc2)Oc2c(NC(=O)CCCCCC(=O)Nc3ccccc3N)cccc2C1=O` the relative growth was 0.992 (inactive). With `C/C=C\C1=C(C(=O)O)N2C(=O)[C@H](NC(=O)[C@@H](N)c3ccc(O)cc3)[C@@H]2SC1` the relative growth was 0.912 (inactive). `C[C@@H]1CCCCO[C@H](CN(C)S(=O)(=O)c2cn(C)cn2)[C@H](C)CN([C@H](C)CO)C(=O)c2cc(NS(C)(=O)=O)ccc2O1` was tested, and the relative growth was 1.02 (inactive). For `O=C(O)CCC(=O)N1CC(=O)Nc2ccccc21`, the relative growth was 0.964 (inactive). For `C[C@H]1CCCCO[C@H](CN(C)C(=O)Nc2ccc(F)cc2)[C@@H](C)CN([C@@H](C)CO)C(=O)c2cc(NS(=O)(=O)c3ccc(Cl)cc3)ccc2O1`, the relative growth was 0.987 (inactive). With `COCC1=C(C(=O)OC(C)OC(=O)OC(C)C)N2C(=O)C(NC(=O)C(=NOC)c3csc(N)n3)C2SC1` (stereo not given) the relative growth was 0.551 (inactive). For `Cc1noc(C)c1S(=O)(=O)Nc1ccc2c(c1)CC(=O)N([C@H](C)CO)C[C@H](C)[C@H](CN(C)S(=O)(=O)c1c(C)noc1C)O2`, the relative growth was 1.01 (inactive). `Cc1ccc(S(=O)(=O)N(C)C[C@H]2Oc3ccc(NS(=O)(=O)c4ccccc4)cc3CC(=O)N([C@@H](C)CO)C[C@H]2C)cc1` was tested, and the relative growth was 0.993 (inactive). For `NCC1OC(OC2C(N)CC(N)C(OC3OC(CO)C(O)C(N)C3O)C2O)C(N)CC1O` (stereo not given), the relative growth was 0.0445 (active). `C[C@H](CO)N1C[C@H](C)[C@@H](CN(C)C(=O)NC2CCCCC2)Oc2c(NC(=O)Nc3cccc4ccccc34)cccc2C1=O` was tested, and the relative growth was 0.995 (inactive). For `C[C@H](CO)N1C[C@H](C)[C@@H](CN(C)C(=O)Nc2ccc(C(F)(F)F)cc2)Oc2ccc(NS(=O)(=O)c3ccc(Cl)cc3)cc2CC1=O`, the relative growth was 0.982 (inactive). With `O=C(C[C@@H]1CC[C@H]2[C@@H](COC[C@H](O)CN2C(=O)c2ccccc2F)O1)N1CCN(c2ccccc2)CC1` the relative growth was 0.976 (inactive). In the case of `C[C@H]1CN([C@@H](C)CO)C(=O)c2cccc(NC(=O)Nc3ccccc3)c2O[C@@H]1CN(C)S(C)(=O)=O`, the relative growth is reported as 0.991 (inactive). For `CNC[C@H]1Oc2cc(C#CCN(C)C)ccc2S(=O)(=O)N([C@H](C)CO)C[C@@H]1C`, the relative growth was 1.02 (inactive). For `C[C@@H]1CN([C@@H](C)CO)C(=O)c2cc(NS(=O)(=O)c3ccc(Cl)cc3)ccc2O[C@@H](C)CCCCO[C@H]1CN(C)Cc1ccncc1`, the relative growth was 1.01 (inactive). For `CN1C(=O)c2cc(NC(=O)c3cccs3)ccc2OC[C@@H]2O[C@H](CC(=O)NCCN3CCCCC3)CC[C@H]21`, the relative growth was 1.02 (inactive). `C[C@H]1CCCCO[C@@H](CN(C)Cc2ccc(C(=O)Nc3ccccc3N)cc2)[C@@H](C)CN([C@@H](C)CO)C(=O)c2cc(N(C)C)ccc2O1` was tested, and the relative growth was 0.998 (inactive). In the case of `C[C@H](O)C#Cc1ccc2c(c1)O[C@H](CN(C)C(=O)Cc1ccccn1)[C@H](C)CN([C@@H](C)CO)S2(=O)=O`, the relative growth is reported as 1.01 (inactive). With `CC[N+](C)(CC)Cc1ccccc1` the relative growth was 0.993 (inactive). `C[C@H](CO)N1C[C@H](C)[C@H](CN(C)C(=O)c2cccc(F)c2)Oc2cc(-c3cccnc3)ccc2S1(=O)=O` was tested, and the relative growth was 1.03 (inactive). For `C[C@H]1CN([C@@H](C)CO)C(=O)c2cccc(NS(=O)(=O)c3cn(C)cn3)c2O[C@@H]1CN(C)S(=O)(=O)c1cccs1`, the relative growth was 1.01 (inactive). For `C[C@H]1CN([C@@H](C)CO)S(=O)(=O)c2ccc(Br)cc2O[C@@H]1CN(C)C(=O)c1cccnc1`, the relative growth was 0.972 (inactive). `C[C@]1(C(=O)NCc2ccccc2)c2ccccc2C(=O)N(Cc2ccc(OC(F)(F)F)cc2)[C@H]1c1ccc(CO)cc1` was tested, and the relative growth was 0.983 (inactive). With `CCC(=O)Nc1ccc2c(c1)C(=O)N(C)C[C@H](OC)[C@H](C)CN(C(=O)CN1CCOCC1)[C@H](C)CO2` the relative growth was 0.974 (inactive). `CO[C@@]1(NC(=O)[C@@H](C(=O)O)c2ccc(O)cc2)C(=O)N2C(C(=O)O)=C(CSc3nnnn3C)CO[C@@H]21` was tested, and the relative growth was 0.983 (inactive). In the case of `Cc1noc(C)c1NC(=O)Nc1ccc2c(c1)C(=O)N([C@@H](C)CO)C[C@@H](C)[C@H](CN(C)S(=O)(=O)c1ccc(F)cc1)OCCCC[C@H](C)O2`, the relative growth is reported as 1.03 (inactive). In the case of `CC1=C(C(=O)O)N2C(=O)[C@@H](NC(=O)[C@H](N)c3ccc(O)cc3)[C@H]2SC1`, the relative growth is reported as 1.06 (inactive). `CCC(=O)O[C@H]1[C@H](O[C@@H]2[C@@H](C)[C@H](O[C@H]3C[C@@](C)(OC)[C@@H](O)[C@H](C)O3)[C@@H](C)C(=O)O[C@H](CC)[C@@](C)(O)[C@H](O)[C@@H](C)C(=O)[C@H](C)C[C@@]2(C)O)O[C@H](C)C[C@@H]1N(C)C` was tested, and the relative growth was 0.947 (inactive). In the case of `Cc1ccc(S(=O)(=O)N(C)C[C@@H]2OCCCC[C@@H](C)Oc3ccc(NC(=O)Nc4c(C)noc4C)cc3C(=O)N([C@H](C)CO)C[C@@H]2C)cc1`, the relative growth is reported as 1 (inactive). `Clc1ccc2sc(Sc3ccccc3)nc2c1` was tested, and the relative growth was 0.985 (inactive). In the case of `CCn1cc(C(=O)O)c(=O)c2cnc(N3CCCC3)nc21`, the relative growth is reported as 1.09 (inactive). With `C[C@H](CO)N1C[C@H](C)[C@@H](CN(C)S(C)(=O)=O)Oc2c(NC(=O)Nc3ccc4c(c3)OCO4)cccc2C1=O` the relative growth was 0.991 (inactive). For `O=C1CN(/N=C/c2ccc([N+](=O)[O-])o2)C(=O)N1`, the relative growth was 0.031 (active). `CCCC[P+](CCCC)(CCCC)Cc1ccc(NC(=O)[C@@H](Cc2ccc3ccccc3c2)N=C(NC2CCCCC2)NC2CCCCC2)cc1` was tested, and the relative growth was 0.0386 (active). With `O=C(CN1CCNCC1)c1ccc(F)cc1` the relative growth was 1 (inactive). With `Cn1cc(CN2CCC(C(=O)N[C@@H](c3ccc(F)cc3)c3ccc4ccccc4n3)CC2)c2ccccc21` the relative growth was 0.963 (inactive). For `CC(=O)NC[C@H]1CN(c2ccc(N3CCN(C(=O)CO)CC3)c(F)c2)C(=O)O1`, the relative growth was 0.38 (inactive). With `COc1ccc(Cc2cnc(N)nc2N)cc1OC` the relative growth was 0.0502 (active). `CN(C)CCC=C1c2ccccc2CCc2ccccc21.Cl` was tested, and the relative growth was 0.976 (inactive). With `COc1ccc(S(=O)(=O)N(C)C[C@@H]2OCCCC[C@@H](C)Oc3ccc(NC(=O)CCC(F)(F)F)cc3C(=O)N([C@H](C)CO)C[C@@H]2C)cc1` the relative growth was 1.01 (inactive). In the case of `C[C@H]1CN([C@@H](C)CO)C(=O)c2cc(NS(=O)(=O)c3cn(C)cn3)ccc2O[C@H]1CN(C)Cc1ccc(C(=O)Nc2ccccc2N)cc1`, the relative growth is reported as 1.04 (inactive). In the case of `COC(=O)[C@H](Cc1ccc(N=[N+]=[N-])cc1)N1CC2=C[C@@H](C3CC3)n3c(=O)n(C)c(=O)n3[C@H]2[C@@H]1[C@@H](O)Cc1ccccc1`, the relative growth is reported as 0.989 (inactive). In the case of `C[C@@H]1CN([C@H](C)CO)C(=O)c2cc(NC(=O)Nc3ccc(F)cc3)ccc2O[C@@H](C)CCCCO[C@H]1CN(C)C(=O)Nc1ccc(C(F)(F)F)cc1`, the relative growth is reported as 1 (inactive). With `Nc1ccccc1OCc1ccccc1` the relative growth was 0.955 (inactive).

From the supplement of paper PMC9446081
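Also: Wild-type cells incubated without shaking, value is the mean of two biological replicates.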
